PubChem BioAssay (NCI)
Values joined by “and” are separate entries in the source; they are usually repeats but may differ in a detail not shown here. Identical values can stand only once. The panel holds about 83,000 compounds, 20% with a hit somewhere; the sample as a whole holds those more often.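 Interpretation: 100, growth as untreated; towards 0, rising growth inhibition; 0, no net growth; 0 to -100, cell death. Compounds scoring below 10 were considered active.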 Active and inactive are the calls of the source.

What was measured:
Experiment in all cases: NCI-60 one-dose screen, 48 h (100 = growth as untreated, 0 = no growth, -100 = all killed)
DU-145 prostate = test system: DU-145 prostate
K-562 leukemia = test system: K-562 leukemia
MALME-3M melanoma = test system: MALME-3M melanoma
MDA-MB-231 breast = test system: MDA-MB-231 breast
RXF 393 renal = test system: RXF 393 renal
SF-268 CNS = test system: SF-268 CNS
SF-295 CNS = test system: SF-295 CNS
SF-539 CNS = test system: SF-539 CNS
UACC-257 melanoma = conditions: 10 µM unless noted
M14 melanoma = test system: M14 melanoma

Measured: growth

CC1(C)CC([P+](c2ccccc2)(c2ccccc2)c2ccccc2)=NN1
inactive: DU-145 prostate; 10 µM unless noted 49.6% | MALME-3M melanoma; 10 µM unless noted 21.2% | MDA-MB-231 breast; 10 µM unless noted 65.4% | RXF 393 renal; 10 µM unless noted 59.6% | SF-268 CNS; 10 µM unless noted 41.1% | SF-295 CNS; 10 µM unless noted 53.2% | SF-539 CNS; 10 µM unless noted 51% | M14 melanoma; 10 µM unless noted 71.9%
active: K-562 leukemia; 10 µM unless noted 9.92% | UACC-257 melanoma 2.89%

CC(=Nc1ccc(N(C)C)cc1)c1ccccc1
inactive: DU-145 prostate; 10 µM unless noted 46.9% | K-562 leukemia; 10 µM unless noted 22.5% | MALME-3M melanoma; 10 µM unless noted 85.5% | MDA-MB-231 breast; 10 µM unless noted 66.5% | RXF 393 renal; 10 µM unless noted 72.8% | SF-268 CNS; 10 µM unless noted 82.3% | SF-295 CNS; 10 µM unless noted 44.4% | SF-539 CNS; 10 µM unless noted 56.7% | UACC-257 melanoma 59.4% | M14 melanoma; 10 µM unless noted 66.1%

Nc1ncnc2c1ncn2C1OC(CO)C(O)C1O (centres undefined)
inactive: DU-145 prostate; 10 µM unless noted 116% and 47.5% and 106% | K-562 leukemia; 10 µM unless noted 93.5% and 26.1% and 116% | MALME-3M melanoma; 10 µM unless noted 147% and 107% and 128% | MDA-MB-231 breast; 10 µM unless noted 122% and 52.5% and 113% | RXF 393 renal; 10 µM unless noted 115% and 103% | SF-268 CNS; 10 µM unless noted 106% and 121% and 102% | SF-295 CNS; 10 µM unless noted 105% and 104% and 100% | SF-539 CNS; 10 µM unless noted 109% and 98% and 91.5% | UACC-257 melanoma 84.9% and 124% and 105% | M14 melanoma; 10 µM unless noted 111% and 115%

COc1ccc(N=N/N=c2\sc3cc(OC)ccc3n2C)cc1
inactive: DU-145 prostate; 10 µM unless noted 91.8% | K-562 leukemia; 10 µM unless noted 80.8% | MALME-3M melanoma; 10 µM unless noted 109% | MDA-MB-231 breast; 10 µM unless noted 90.5% | RXF 393 renal; 10 µM unless noted 105% | SF-268 CNS; 10 µM unless noted 97.6% | SF-295 CNS; 10 µM unless noted 83.3% | SF-539 CNS; 10 µM unless noted 99.4% | UACC-257 melanoma 80% | M14 melanoma; 10 µM unless noted 110%

CN(C)C(=O)c1ccc(SC(=S)NCc2ccccc2)cc1
inactive: DU-145 prostate; 10 µM 111% | DU-145 prostate; 100 µM 10.1% | K-562 leukemia; 10 µM 82.6% | MALME-3M melanoma; 10 µM 108% | MDA-MB-231 breast; 10 µM 109% | MDA-MB-231 breast; 100 µM 13.3% | RXF 393 renal; 10 µM 108% | SF-268 CNS; 10 µM 124% | SF-268 CNS; 100 µM 50.2% | SF-295 CNS; 10 µM 119% | SF-295 CNS; 100 µM 26.3% | SF-539 CNS; 10 µM 102% | UACC-257 melanoma 18.4% [100 µM] | M14 melanoma; 10 µM 103%
active: K-562 leukemia; 100 µM 3.9% | MALME-3M melanoma; 100 µM -12.7% | RXF 393 renal; 100 µM -72.4% | SF-539 CNS; 100 µM -62.3% | M14 melanoma; 100 µM -42%

CCOC(=O)/C(=C\c1ccc(-c2ccccc2)cc1)C(C)=O
inactive: DU-145 prostate; 10 µM unless noted 99.3% | K-562 leukemia; 10 µM unless noted 101% | MALME-3M melanoma; 10 µM unless noted 87.1% | MDA-MB-231 breast; 10 µM unless noted 112% | RXF 393 renal; 10 µM unless noted 95.6% | SF-268 CNS; 10 µM unless noted 91% | SF-295 CNS; 10 µM unless noted 102% | SF-539 CNS; 10 µM unless noted 98% | UACC-257 melanoma 120% | M14 melanoma; 10 µM unless noted 94.7%

O=C(Nc1cccc(Br)c1)Oc1ccc(Cl)c2cccnc12
inactive: DU-145 prostate; 10 µM unless noted 42.2% [100 µM] | K-562 leukemia; 10 µM unless noted 10.4% [100 µM] | MALME-3M melanoma; 10 µM unless noted 27% [100 µM] | MDA-MB-231 breast; 10 µM unless noted 20.1% [100 µM] | RXF 393 renal; 10 µM unless noted 51.6% [100 µM] | SF-268 CNS; 10 µM unless noted 16.4% [100 µM] | SF-295 CNS; 10 µM unless noted 12.1% [100 µM]
active: SF-539 CNS; 10 µM unless noted 9.36% [100 µM] | UACC-257 melanoma 7.32% [100 µM] | M14 melanoma; 10 µM unless noted 8.2% [100 µM]

Cc1ccc(NS(=O)(=O)c2ccc(C)cc2)cc1
inactive: DU-145 prostate; 10 µM unless noted 101% and 104% | K-562 leukemia; 10 µM unless noted 85.7% and 101% | MALME-3M melanoma; 10 µM unless noted 105% and 101% | MDA-MB-231 breast; 10 µM unless noted 103% and 107% | RXF 393 renal; 10 µM unless noted 103% and 96.1% | SF-268 CNS; 10 µM unless noted 97.8% and 93.1% | SF-295 CNS; 10 µM unless noted 95.5% and 93.4% | SF-539 CNS; 10 µM unless noted 111% and 101% | UACC-257 melanoma 89.8% and 77.2% | M14 melanoma; 10 µM unless noted 98% and 99.2%

CCOC(=O)/C=C/c1ccc([N+](=O)[O-])o1
inactive: DU-145 prostate; 10 µM unless noted 69.2% | MDA-MB-231 breast; 10 µM unless noted 67.8% | RXF 393 renal; 10 µM unless noted 18.4% | SF-268 CNS; 10 µM unless noted 76.2% | SF-295 CNS; 10 µM unless noted 99.2% | SF-539 CNS; 10 µM unless noted 68.3% | UACC-257 melanoma 54.2% | M14 melanoma; 10 µM unless noted 70.1%
active: K-562 leukemia; 10 µM unless noted 9.66% | MALME-3M melanoma; 10 µM unless noted -6.92%

CNC(=O)N/N=C/c1ccc([N+](=O)[O-])o1
inactive: DU-145 prostate; 10 µM unless noted 104% | K-562 leukemia; 10 µM unless noted 96.5% | MALME-3M melanoma; 10 µM unless noted 112% | MDA-MB-231 breast; 10 µM unless noted 97.6% | RXF 393 renal; 10 µM unless noted 115% | SF-268 CNS; 10 µM unless noted 94.2% | SF-295 CNS; 10 µM unless noted 107% | SF-539 CNS; 10 µM unless noted 110% | UACC-257 melanoma 87.8% | M14 melanoma; 10 µM unless noted 102%

COC(=O)c1nc(=S)[nH]c(C(=O)OC)c1C(=O)c1ccc2ccccc2c1
inactive: DU-145 prostate; 10 µM unless noted 110% | K-562 leukemia; 10 µM unless noted 102% | MALME-3M melanoma; 10 µM unless noted 94.5% | MDA-MB-231 breast; 10 µM unless noted 90.4% | RXF 393 renal; 10 µM unless noted 99.6% | SF-268 CNS; 10 µM unless noted 102% | SF-295 CNS; 10 µM unless noted 98.6% | SF-539 CNS; 10 µM unless noted 92.5% | UACC-257 melanoma 112% | M14 melanoma; 10 µM unless noted 112%
